Here are results for 20 molecules from PubChem BioAssay (Tox21).

SMILES strings stand for the structures. Several values for one entry are separate records, joined by “and”; a condition that tells them apart may be missing. Equal entries are not always repeated. Records with an inconclusive call do not appear. Activity calls are given as the source filed them. Unless noted, calls follow the shape of the dose curve; as a rule, active = well fitted curve in the direction sought with a large enough effect in the repeat runs; inconclusive = weak or mixed curves; inactive = no such curve, though single readings can be large; an effect the other way counts as inactive or inconclusive. Positions of bridges follow the written chain, without caps; N, C: chain ends. Non-standard residues stand in square brackets, D forms with d. Residues, ends and D or L forms follow the SMILES beside them. Orn = NCCC[C@H](N)C(=O)O; Mpa = O=C(O)CCS

The nature of assay [1]: qHTS assay to identify small molecule antagonists of the glucocorticoid receptor (GR) signaling pathway - cell viability counter screen (AID 720693; also: nearly all actives have a fitted effect of over 55% in size; also: potency is read from the fitted curve at half-maximal effect). (In general: In qHTS, concentration-response curves come from the screen itself.)
The nature of assay [2]: qHTS assay for identifying genotoxic compounds that show differential cytotoxicity against isogenic chicken DT40 cell lines with known DNA damage response pathways - wild type cell line (AID 743012). Also: nearly all actives have a fitted effect of over 60% in size. Also: potency is read from the fitted curve at half-maximal effect. The essentials:
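300 wt DT40 cells/well; cpd (DMSO) pintool-transferred after ~0.5 h at 37 C/5% CO2; 40 h incubation; CellTiter-Glo added, 30 min RT; luminescence read.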

A short description of assay [3]: qHTS assay for identifying genotoxic compounds that show differential cytotoxicity against isogenic chicken DT40 cell lines with known DNA damage response pathways - Rev3 mutant cell line (AID 743014). Also: nearly all actives have a fitted effect of over 55% in size. Also: potency is read from the fitted curve at half-maximal effect.
Assay [4] can be described thus: qHTS assay for identifying genotoxic compounds that show differential cytotoxicity against isogenic chicken DT40 cell lines with known DNA damage response pathways - Rad54/Ku70 mutant cell line (AID 743015). Also: nearly all actives have a fitted effect of over 60% in size. Also: potency is read from the fitted curve at half-maximal effect.
A short description of assay [5]: qHTS assay to identify small molecule antagonists of the androgen receptor (AR) signaling pathway - cell viability counter screen (AID 743033; also: nearly all actives have a fitted effect of over 45% in size).
For assay [6], the target named is Androgen receptor (Homo sapiens) (UniProt P10275). Description: qHTS assay to identify small molecule antagonists of the androgen receptor (AR) signaling pathway (AID 743035; active = well fitted inhibition curve with a large enough effect in the signal ratio in the repeat runs, not every such curve was filed as active; the % refers to the signal ratio; also: potency is read from the fitted curve at half-maximal effect). Summed up: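 In this cell-based reporter screen, compounds were tested in concentration series against R1881-activated HEK293 cells expressing beta-lactamase under UAS control; after 16 h at 37C, FRET substrate was added and fluorescence read 2 h later.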

Assay [7] shares this target. In words: qHTS assay to identify small molecule agonists of the androgen receptor (AR) signaling pathway using the MDA cell line (AID 743040; also: nearly all actives have a fitted effect of over 20% in size; also: potency is read from the fitted curve at half-maximal effect). The essentials:
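Stable MMTV-luciferase reporter in MDA-kb2 cells; note the promoter carries GR as well as AR response elements. 16 h compound treatment, 37C, 0% CO2; ONE-Glo luminescence endpoint.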

A short description of assay [8]: qHTS assay to identify small molecule antagonists of the androgen receptor (AR) signaling pathway using the MDA cell line - cell viability counter screen (AID 743041; also: nearly all actives have a fitted effect of over 45% in size). The essentials:
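Using the breast carcinoma line MDA-kb2 AR-luc, test chemicals were co-incubated with R1881 for 16 h; CellTiter-Fluor reagent, added at 15.5 h, provided a fluorescence measure of live cells.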

Assay [9] has as its target Androgen receptor (Homo sapiens) (UniProt P10275). In words: qHTS assay to identify small molecule antagonists of the androgen receptor (AR) signaling pathway using the MDA cell line (AID 743042; also: nearly all actives have a fitted effect of over 55% in size). Summed up:
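Antagonist mode: compounds plus R1881 agonist added to MDA-kb2 AR-luc cells, incubated 16 h at 37C. Luciferase reporter luminescence quantified, with multiplexed CellTiter-Fluor readout for cell viability.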

The target is the same in assay [10]. Description: qHTS assay to identify small molecule agonists of the androgen receptor (AR) signaling pathway (AID 743036; active = well fitted activation curve with a large enough effect in the signal ratio in the repeat runs, with a control signal flat, not every such curve was filed as active; the % refers to the signal ratio; also: potency is read from the fitted curve at half-maximal effect). The essentials: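 Quantitative HTS of the Tox21 10K library in HEK293 cells bearing a stably integrated UAS-controlled beta-lactamase reporter. Compound exposure lasted 16 h at 37C. Reporter activity was detected by FRET substrate fluorescence after 2 h at room temperature.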

Sequence of Androgen receptor (Homo sapiens) (P10275 whole entry, looked up): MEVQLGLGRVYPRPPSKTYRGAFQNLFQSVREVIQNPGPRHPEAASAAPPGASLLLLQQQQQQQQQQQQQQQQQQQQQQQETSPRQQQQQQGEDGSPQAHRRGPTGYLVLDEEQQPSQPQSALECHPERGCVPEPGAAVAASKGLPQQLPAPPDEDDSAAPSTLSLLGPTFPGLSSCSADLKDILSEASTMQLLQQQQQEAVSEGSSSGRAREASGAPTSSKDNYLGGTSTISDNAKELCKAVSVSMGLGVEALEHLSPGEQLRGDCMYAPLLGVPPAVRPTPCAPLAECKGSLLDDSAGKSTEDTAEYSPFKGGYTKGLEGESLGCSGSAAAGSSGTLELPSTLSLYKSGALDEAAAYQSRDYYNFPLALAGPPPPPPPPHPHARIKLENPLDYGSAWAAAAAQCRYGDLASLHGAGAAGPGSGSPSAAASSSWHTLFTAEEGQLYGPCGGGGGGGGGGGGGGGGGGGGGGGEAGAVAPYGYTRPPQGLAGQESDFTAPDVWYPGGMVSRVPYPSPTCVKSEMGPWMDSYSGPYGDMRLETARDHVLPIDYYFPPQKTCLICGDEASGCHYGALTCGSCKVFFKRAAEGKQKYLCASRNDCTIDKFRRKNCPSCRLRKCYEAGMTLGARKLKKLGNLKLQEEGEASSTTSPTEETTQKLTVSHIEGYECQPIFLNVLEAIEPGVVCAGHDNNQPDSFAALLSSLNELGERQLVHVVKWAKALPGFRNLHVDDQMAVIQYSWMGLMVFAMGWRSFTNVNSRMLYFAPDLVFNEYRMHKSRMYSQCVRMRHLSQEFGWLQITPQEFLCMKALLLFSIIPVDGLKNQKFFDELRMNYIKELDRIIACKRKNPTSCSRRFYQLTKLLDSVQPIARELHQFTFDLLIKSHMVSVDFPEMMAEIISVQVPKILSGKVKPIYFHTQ

On to `CN[C@@H]1[C@H](O[C@H]2[C@H](O[C@H]3[C@H](O)[C@@H](O)[C@H](N=C(N)N)[C@@H](O)[C@@H]3N=C(N)N)O[C@@H](C)[C@]2(O)CO)O[C@@H](CO)[C@H](O)[C@H]1O`, for which the Potency entry in assay [1], in [2], in [3], in [4], in [5] and in assay [6] was “inactive” each time. Also, the Potency result in assay [7], in assay [8] and in assay [9] was “inactive” each time.

As to `O=C[C@H](O)[C@@H](O)[C@H](O[C@H]1O[C@H](CO)[C@@H](O[C@H]2O[C@H](CO)[C@@H](O)[C@H](O)[C@H]2O)[C@H](O)[C@H]1O)[C@H](O)CO`, the Potency result in assay [1], in assay [2], in assay [3], in [4], in assay [5] and in [6] was “inactive” each time. Also, the Potency result in [8] and in [9] was “inactive” throughout. For the same molecule, the Potency in [10] was 7.56 µM (active); in assay [7] it was 1.68 µM (active).

For `CN1CC(O)c2cc(N=NC(N)=O)c(O)cc21` (stereo not drawn), the Potency result in assay [1], in assay [2], in [3], in [4] and in assay [5] was “inactive” throughout.

As to `CCOc1ccc(C[C@H]2NC(=O)CCSSC[C@@H](C(=O)N3CCC[C@H]3C(=O)N[C@@H](CCCN)C(=O)NCC(N)=O)NC(=O)[C@H](CC(N)=O)NC(=O)[C@H]([C@@H](C)O)NC(=O)[C@H]([C@@H](C)CC)NC2=O)cc1` ([Mpa][dY](Et)ITNCP[Orn]G-NH2; disulfide 1-6), the Potency entry in assay [1], in assay [2], in assay [3], in assay [4], in [5] and in assay [6] was “inactive” in each case. Besides, the Potency result in assay [10], in assay [7], in assay [8] and in [9] was “inactive” throughout.

Consider `CCC(C)[C@H]1O[C@]2(C=C[C@@H]1C)C[C@@H]1C[C@@H](C/C=C(\C)[C@@H](O[C@H]3C[C@H](OC)[C@@H](O[C@H]4C[C@H](OC)[C@H](NC(C)=O)[C@H](C)O4)[C@H](C)O3)[C@@H](C)/C=C/C=C3\CO[C@@H]4[C@H](O)C(C)=C[C@@H](C(=O)O1)[C@]34O)O2` (stereo partly drawn), for which the Potency in [1] is 7.56 µM (active) and 19 µM (active); in assay [2] it was 841 nM (active) and 1.68 µM (active); in assay [3], 1.33 µM (active) and 2.98 µM (active); in assay [4], 1.68 µM (active) and 3.35 µM (active). Moreover, in assay [5], the Potency result is “inactive”.

`O=c1oc2cc(O)ccc2s1`: the Potency entry in [1], in assay [2], in assay [3], in [4] and in assay [5] was “inactive” each time.

For the molecule `CCCCCCCCCCCCCCCCCC(=O)OC[C@@H](O)[C@H]1OC[C@H](O)[C@H]1O`, the Potency entry in [1], in [2], in [3], in assay [4], in [5] and in assay [6] was “inactive” throughout. Besides, the Potency result in assay [8] and in assay [9] was “inactive” each time.

`S=C1SCN(Cc2ccccc2)CN1Cc1ccccc1`: the Potency result in assay [1] and in assay [5] was “inactive” throughout. The Potency is 10.6 µM (active) in assay [2], 13.3 µM (active) in assay [3] and 13.3 µM (active) in assay [4].

Take `O=C(O)c1nc(=O)[nH]c(=O)[nH]1`: the Potency entry in assay [1], in [2], in assay [3], in assay [4], in [5] and in assay [6] was “inactive” throughout. The Potency result in assay [10], in assay [8] and in [9] was “inactive” each time.

Regarding `CC(CN1c2ccccc2Sc2ccc(S(=O)(=O)N(C)C)cc21)N(C)C` (stereo not drawn), the Potency result in assay [1], in assay [5], in assay [6], in assay [7], in assay [8] and in assay [9] was “inactive” in each case. Further, the Potency in [2] was 11.9 µM (active); in assay [3], 26.6 µM (active); in [4] it was 18.8 µM (active).

For the molecule `O=C(Cc1cccs1)N[C@@H]1C(=O)N2C(C(=O)[O-])=C(C[n+]3ccccc3)CS[C@H]12`, the Potency result in [1], in [2], in [3], in [4], in [5] and in assay [6] was “inactive” throughout. Besides, the Potency entry in assay [10], in [7], in assay [8] and in [9] was “inactive” throughout.

As for `OCC(O)COc1ccc(Cl)cc1` (stereo not drawn), the Potency result in [1], in [2], in [3], in assay [4], in assay [5] and in assay [6] was “inactive” throughout. Also, the Potency result in [10], in [8] and in assay [9] was “inactive” in each case.

Turning to `CCCOc1cc(N)ccc1C(=O)OCCN(CC)CC`, the Potency entry in [1], in assay [2], in assay [3], in [4], in assay [5] and in assay [6] was “inactive” each time. Besides, the Potency entry in assay [10], in assay [7], in assay [8] and in assay [9] was “inactive” throughout.

In the case of `CCOC(=O)CCC(=O)O[C@H]1[C@H](O[C@@H]2[C@@H](C)[C@H](O[C@H]3C[C@@](C)(OC)[C@@H](O)[C@H](C)O3)[C@@H](C)C(=O)O[C@H](CC)[C@@](C)(O)[C@H](O)[C@@H](C)C(=O)[C@H](C)C[C@@]2(C)O)O[C@H](C)C[C@@H]1N(C)C`, the Potency result in [1], in [2], in assay [3], in [4], in assay [5] and in assay [6] was “inactive” each time. The Potency result in assay [10], in assay [7], in assay [8] and in assay [9] was “inactive” each time.

As for `C[C@H]1[C@@H](OC(=O)CCC(=O)O)O[C@@H]2OC3(C)CC[C@H]4[C@H](C)CC[C@@H]1[C@@]24OO3`, the Potency result in assay [1] and in [5] was “inactive” throughout. Further, the figures for the Potency in assay [2], in assay [3] and in assay [4] were 0.188 µM (active), 0.188 µM (active) and 0.119 µM (active), respectively.

`CC1(C)S[C@@H]2[C@H](NC(=O)[C@H](NC(=O)N3CCN(S(C)(=O)=O)C3=O)c3ccccc3)C(=O)N2[C@H]1C(=O)O`: the Potency entry in assay [1], in assay [2], in assay [3], in assay [4], in [5] and in assay [6] was “inactive” throughout. For the same molecule, the Potency result in [8] and in [9] was “inactive” each time.

For the molecule `O=C(/C=C/c1cccc(F)c1)NC1CC1`, the Potency result in [1], in assay [2], in assay [3], in assay [4] and in [5] was “inactive” each time.

`COC(=O)C1=C(C)NC(C)=C(C(=O)O[C@H]2CCN(Cc3ccccc3)C2)[C@H]1c1cccc([N+](=O)[O-])c1`: the Potency result in assay [1] and in assay [5] was “inactive” in each case. In addition, the Potency in assay [2] is 10.6 µM (active); in assay [3] it was 18.8 µM (active); in assay [4], 13.3 µM (active); in assay [6], 26.8 µM (active).

Turning to `CO[C@@H]1[C@@H](O[C@@H]2O[C@H](C)[C@@H](O[C@H]3C[C@@](C)(O)[C@@H](OC(=O)CC(C)C)[C@H](C)O3)[C@H](N(C)C)[C@H]2O)[C@@H](CC=O)C[C@@H](C)C(=O)/C=C/C2OC2C[C@@H](C)OC(=O)C[C@H]1OC(C)=O` (stereo partly drawn), the Potency result in [1] and in assay [5] was “inactive” throughout. The values for the Potency in assay [2], in assay [3] and in assay [4] were 3.35 µM (active), 5.31 µM (active) and 5.31 µM (active), respectively.

On to `CCC(CN)CC(C)CCNCC(O)CNCC(C)CC(CC)CN` (stereo not drawn), for which the Potency result in assay [1], in [2], in assay [3], in assay [4], in assay [5] and in [6] was “inactive” throughout. The Potency entry in assay [10], in assay [7], in assay [8] and in assay [9] was “inactive” throughout.
